Experimental findings from PubChem BioAssay (NCI) are described below.

Among the test systems are HCT-15 colon; HT29 colon; SNB-19 CNS; U251 CNS; SK-MEL-5 melanoma; UACC-62 melanoma; LOX IMVI melanoma; SK-MEL-2 melanoma; EKVX NSCLC; SN12C renal; UO-31 renal; TK-10 renal; ACHN renal; CAKI-1 renal; CCRF-CEM leukemia; MOLT-4 leukemia; A498 renal; PC-3 prostate; SK-MEL-28 melanoma.
What all share (assay): NCI-60 one-dose screen, 48 h (100 = growth as untreated, 0 = no growth, -100 = all killed)
Holding throughout (conditions): 10 µM unless noted

About 83,000 compounds went through this panel and 20% of them were active in at least one assay; those are over-represented in the sample as a whole.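 Note: values are percent growth. 100 is the growth of untreated cells, values between 100 and 0 indicate rising inhibition; between -100 and 0 indicates cell death.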 Unmarked numbers belong to inactive results. The source made the active and inactive calls. The calls were made as follows: active = growth percent below 10; inactive = the rest.

For `COc1ccc(/C=C/c2c(C(C)=O)c(C)nc3ccccc23)cc1`, the growth in the assay on HCT-15 colon was 95.8%; with HT29 colon, 80.1%; with SNB-19 CNS, 82.1%; in the assay with U251 CNS it was 94.8%; with SK-MEL-5 melanoma, 33.3%; with UACC-62 melanoma, 52.4%. Moreover, the growth is 96.6% in the assay on LOX IMVI melanoma; 75.8% in the assay on SK-MEL-2 melanoma; 81.7% with EKVX NSCLC; 85.6% with SN12C renal; 65.1% in the assay with UO-31 renal; 77.9% in the assay on TK-10 renal. Besides, the growth in the assay on ACHN renal is 84.5%; with CAKI-1 renal, 81.4%; in the assay on CCRF-CEM leukemia, 77.7%; in the assay on MOLT-4 leukemia it was 73.1%.

`Nc1nnc(-c2ccc3ccccc3c2O)o1`: the growth in the assay with HCT-15 colon was 78.6%; in the assay with HT29 colon, 105%; with SNB-19 CNS, 97.1%; in the assay with U251 CNS, 90.4%; in the assay with SK-MEL-5 melanoma, 94.8%; in the assay with UACC-62 melanoma it was 97.5%. For the same compound, the growth in the assay on LOX IMVI melanoma was 85.3%; in the assay with SK-MEL-2 melanoma, 97.9%; in the assay on SN12C renal, 95.9%; with UO-31 renal, 61.5%; in the assay with TK-10 renal, 128%; in the assay on ACHN renal it was 91.7%. Further, the growth with CAKI-1 renal was 96.8%; with A498 renal it was 103%; with CCRF-CEM leukemia it was 88.7%; with MOLT-4 leukemia, 75.5%.

Turning to `COc1ccc(C2CC(c3ccc(OC)cc3OC)=NN2c2ccc(S(N)(=O)=O)cc2)cc1` (stereo unspecified), the growth in the assay on HCT-15 colon is 75%; in the assay on HT29 colon it was 71.8%; with U251 CNS, 79.3%; in the assay with PC-3 prostate, 56%; with SK-MEL-5 melanoma, 91.6%; with UACC-62 melanoma it was 77.2%. Also, the growth was 101% with LOX IMVI melanoma; 125% in the assay on SK-MEL-28 melanoma; 94.6% with SK-MEL-2 melanoma; 87.5% with EKVX NSCLC; 90.8% in the assay with SN12C renal; 86.8% in the assay with UO-31 renal. The growth is 105% in the assay on TK-10 renal, 107% with ACHN renal, 75.5% in the assay with CCRF-CEM leukemia and 61.8% with MOLT-4 leukemia.

Regarding `COc1cc(-c2nn(-c3cccc(NC(=O)c4ccc(Cl)c(C(F)(F)F)c4)c3)cc2-c2ccncc2)ccc1Cl`, the growth in the assay with HCT-15 colon is 51.7%; with HT29 colon, 50.1%; in the assay on SNB-19 CNS it was 66%; with U251 CNS, 32.5%; in the assay with SK-MEL-5 melanoma, 17.5%; in the assay on UACC-62 melanoma, 32.8%. Further, the growth was 32.2% in the assay with LOX IMVI melanoma; 41.6% in the assay on SK-MEL-28 melanoma; 18.9% in the assay with SK-MEL-2 melanoma; 57.3% in the assay on SN12C renal; 37.1% with UO-31 renal; 69.5% in the assay on TK-10 renal. The growth was 39.1% in the assay on ACHN renal; 61.1% in the assay with CAKI-1 renal; 11.8% in the assay on A498 renal; 12.4% in the assay with CCRF-CEM leukemia; 20.3% in the assay on MOLT-4 leukemia.

Consider `CCCCOc1ccc(/C=C2/SC(N3CCCC3)=NC2=O)cc1`, for which the growth in the assay with HCT-15 colon is 97.2%; in the assay on HT29 colon, 94.6%; in the assay on SNB-19 CNS it was 92.8%; in the assay with U251 CNS, 84.6%; with SK-MEL-5 melanoma it was 95.2%; in the assay on UACC-62 melanoma it was 87.4%. Also, the growth in the assay with LOX IMVI melanoma is 96.2%; in the assay on SK-MEL-28 melanoma, 101%; in the assay on SK-MEL-2 melanoma, 105%; in the assay with EKVX NSCLC it was 94.5%; in the assay with SN12C renal, 87.3%; in the assay on UO-31 renal it was 82.4%. The growth with TK-10 renal is 103%; in the assay on ACHN renal, 103%; with CAKI-1 renal it was 96.8%; with A498 renal, 91.3%; with CCRF-CEM leukemia it was 84.3%; with MOLT-4 leukemia it was 95.6%.

For `O=C1c2c(c3c4ccccc4n(CCCCCCBr)c3c3[nH]c4ccccc4c23)C(=O)N1O`, the growth in the assay on HCT-15 colon was 7.75% (active); in the assay with HT29 colon it was -19.7% (active); in the assay with SNB-19 CNS, 24.2%; with U251 CNS, 10.9%; in the assay on SK-MEL-5 melanoma, -69.5% (active); in the assay with SK-MEL-2 melanoma it was -19.4% (active). Also, the growth with EKVX NSCLC is 19.8%; in the assay with SN12C renal it was 8.36% (active); with UO-31 renal it was 0.628% (active); in the assay with TK-10 renal, 18.1%; in the assay on ACHN renal, 4.33% (active); in the assay on CAKI-1 renal it was -23.7% (active). In addition, the growth in the assay with A498 renal was -9.63% (active); in the assay on CCRF-CEM leukemia it was 3.53% (active); in the assay with MOLT-4 leukemia it was 0.344% (active).

For the compound `CN(C)c1oc(C2OC2c2ccccc2)nc1C#N` (stereo unspecified), the growth was 106% with HCT-15 colon; 92.9% in the assay on HT29 colon; 83.2% in the assay with SNB-19 CNS; 94% in the assay on U251 CNS; 102% in the assay with SK-MEL-5 melanoma; 76.1% with UACC-62 melanoma. The growth in the assay with LOX IMVI melanoma is 99.3%; in the assay on SK-MEL-28 melanoma, 87.8%; in the assay on SK-MEL-2 melanoma, 99.4%; with EKVX NSCLC, 102%; with SN12C renal, 95.1%; with UO-31 renal it was 77.8%. Besides, the growth in the assay with TK-10 renal is 129%; in the assay on CAKI-1 renal, 93.7%; with A498 renal, 123%; in the assay on CCRF-CEM leukemia, 86.1%; with MOLT-4 leukemia, 97.7%.

In the case of `CN1CCN(Cc2ccc(NC(=O)c3cncc(C#Cc4cnc(N)c5ccncc45)c3)cc2C(F)(F)F)CC1`, the growth in the assay with HCT-15 colon is 10.9%; in the assay on HT29 colon, 9.95% (active); in the assay on SNB-19 CNS, 51.3%; in the assay with U251 CNS it was 37.3%; in the assay on SK-MEL-5 melanoma, 11.9%; with UACC-62 melanoma, -28.8% (active). Further, the growth was -83.9% (active) in the assay on LOX IMVI melanoma; -3.08% (active) in the assay on SK-MEL-28 melanoma; -25.2% (active) in the assay on SK-MEL-2 melanoma; 13.9% in the assay on EKVX NSCLC; 6.05% (active) in the assay with SN12C renal; 3.59% (active) in the assay on UO-31 renal. Besides, the growth is 48.6% in the assay with TK-10 renal; 2.28% (active) with ACHN renal; 4.48% (active) with CAKI-1 renal; -22.7% (active) in the assay on A498 renal; 14.2% in the assay with CCRF-CEM leukemia; 16.6% in the assay on MOLT-4 leukemia.

Consider `COc1cc(/C=N\NC(=O)CN2CCN(c3cc4c(cc3F)c(=O)c(C(=O)N/N=C/c3cc(OC)c(OC)c(OC)c3)cn4C3CC3)CC2)cc(OC)c1OC`, for which the growth was 101% with HCT-15 colon; 4.47% (active) in the assay on HT29 colon; 2.13% (active) in the assay on U251 CNS; -19.8% (active) in the assay on PC-3 prostate; -15.4% (active) with SK-MEL-5 melanoma; -34.7% (active) with UACC-62 melanoma. Moreover, the growth with LOX IMVI melanoma was -67.1% (active); in the assay on SK-MEL-28 melanoma it was -11.6% (active); in the assay on SK-MEL-2 melanoma, -26.2% (active); in the assay on EKVX NSCLC, 55.2%; in the assay with SN12C renal it was -25.8% (active); with UO-31 renal, 71.8%. The growth in the assay with TK-10 renal was 64.2%; with ACHN renal, 93.7%; in the assay on CAKI-1 renal it was 77.7%; in the assay with A498 renal, 46.6%; in the assay on CCRF-CEM leukemia it was 4.32% (active); with MOLT-4 leukemia, 0.748% (active).
